From PubChem BioAssay (Tox21) come the findings set out here.

Inconclusive results are not listed. Entries that show only a call come without a potency. Calls of active or inactive are those of the source. The call rests on the fitted dose curve; in most records, active means well fitted curve in the direction sought with a large enough effect in the repeat runs; inconclusive means weak or mixed curves; inactive means no such curve, though single readings can be large; an effect the other way counts as inactive or inconclusive.

A short description of the first experiment: qHTS assay to identify small molecule antagonists of the retinoid acid receptor (RAR) signaling pathway - cell viability counter screen (AID 1159551). Further: nearly all actives have a fitted effect of over 35% in size. The settings on record: C3RL4 cells viability, ATP luminescence (CellTiter-Glo), 6 h; series mostly up to 92.4 µM. The gist of the method:
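Viability of C3RL4 cells is quantified from ATP by luminescence after 6 h treatment at 37 C with compounds and 1 uM retinol.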
On the technique in general: qHTS replaces the single test concentration by a dilution series.
Turning to `CC1=NN(c2cccc(S(=O)(=O)O)c2)C(=O)C1`, the outcome was inactive.

For `Cc1onc(-c2c(Cl)cccc2Cl)c1C(=O)Cl`, the compound was called inactive. Take `N[C@H](C(=O)O)[C@@H](O)c1ccc(O)c(O)c1`: the compound was classed as inactive. On the same count and under the same terms, the same measure for `C1CCC2=NCCCN2CC1`: “inactive”.

For the compound `CC(C#N)(CCC(=O)O)N=NC(C)(C#N)CCC(=O)O` (stereo not given), the result was inactive.

On to `C=CN1CCCCCC1=O`, for which the outcome was inactive. On the same count and under the same terms, the value for `CC[N+](CC)(CC)CCOc1cccc(OCC[N+](CC)(CC)CC)c1OCC[N+](CC)(CC)CC` was “inactive”; that for `CC(C)(N)C#N` was “inactive”. On the same count and under the same terms, the same measure for `OCCCCCO`: “inactive”; for `C=CCOCC(O)CO` (stereo not given): “inactive”. The same measure, in the same setting: the same measure for `CC(=O)O[C@@]12CO[C@@H]1C[C@H](O)[C@@]1(C)C(=O)[C@H](O)C3=C(C)[C@@H](OC(=O)[C@H](O)[C@@H](NC(=O)OC(C)(C)C)c4ccccc4)C[C@@](O)([C@@H](OC(=O)c4ccccc4)[C@H]21)C3(C)C`: “inactive”; for `CC(C)(C)C(=O)c1ccccc1`: “inactive”; for `CCN[C@H]1C[C@H](C)S(=O)(=O)c2sc(S(N)(=O)=O)cc21`: “inactive”. In the case of `C[N+]12CCC(CC1)C(OC(=O)C(O)(c1ccccc1)c1ccccc1)C2` (stereo not given), the compound was classed as inactive. Same read-out and setting: the value for `c1coc(CNc2ncnc3nc[nH]c23)c1` was “inactive”; that for `NC(=O)Cc1cccc2ccccc12` was “inactive”; that for `CCCn1cc[n+](C)c1C` was “inactive”. On the same count and under the same terms, the value for `O=C(c1ccccc1)C1(O)CCCCC1` was “inactive”.

For the compound `Nc1ccncc1N`, the outcome was inactive.

As to `C=COC(=O)C(C)(CC)CCC(C)C` (stereo not given), the compound was called inactive. Still for that read-out and setting: the same measure for `CC(=O)Oc1cccc(C)c1`: “inactive”. Still for that read-out and setting: the same measure for `CN(C)CCCN(C)CCCN(C)C`: “inactive”. `O=S(=O)(O)c1cc(O)c(O)c(S(=O)(=O)O)c1`: the result was inactive. As for `Cc1ncc(COP(=O)(O)O)c(C=O)c1O`, the outcome was inactive. As for `O=CN(CCO)CCO`, the compound was classed as inactive. Still for that read-out and setting: the value for `CCCc1ncc(C[n+]2ccccc2C)c(N)n1` was “inactive”; that for `CC1=NS(=O)(=O)c2cc(Cl)ccc2N1` was “inactive”.

Consider `CCOCC(C)O` (stereo not given), for which the result was inactive.

`COc1ccnc(CS(=O)c2nc3cc(OC(F)F)ccc3[nH]2)c1OC` (stereo not given): the outcome was inactive. Still for that read-out and setting: the same measure for `C=C(C)C(=O)OCC(O)CO` (stereo not given): “inactive”; for `CCN(C=O)CC`: “inactive”. Same read-out and setting: the value for `C[C@@H]1CCC[C@H](C)N1` was “inactive”; that for `COc1cc(-c2ccc(=O)[nH]n2)ccc1OC(F)F` was “inactive”; that for `CC(C)(CCC(=O)O)C(=O)O` was “inactive”. Still for that read-out and setting: the same measure for `Cc1ccc(C(=O)Nc2ccc(S(=O)(=O)O)c3cc(S(=O)(=O)O)cc(S(=O)(=O)O)c23)cc1NC(=O)c1cccc(NC(=O)Nc2cccc(C(=O)Nc3cc(C(=O)Nc4ccc(S(=O)(=O)O)c5cc(S(=O)(=O)O)cc(S(=O)(=O)O)c45)ccc3C)c2)c1`: “inactive”; for `Cc1nc(C2CCCCC2)c(-c2ccc(S(N)(=O)=O)c(F)c2)o1`: “inactive”; for `COc1cc(C)nc(-n2nc(C)cc2OC)n1`: “inactive”. As to `Cc1coc2ccccc2c1=O`, the result was inactive.

A further experiment is described as follows: qHTS assay to identify small molecule agonists of the retinoic acid receptor (RAR) signaling pathway (AID 1159553). Conditions: C3RL4 RARE luciferase reporter, agonist, 6 h; series mostly up to 73.3 µM. The gist of the method:
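Compounds dissolved in DMSO were pinned onto C3RL4 cells seeded the previous day, and plates were held 6 hr at 37 C. RARE-driven luciferase output was then read by luminescence.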
Turning to `C[N+]12CCC(CC1)C(OC(=O)C(O)(c1ccccc1)c1ccccc1)C2` (stereo not given), the Potency result was “inactive”.

`CCCn1cc[n+](C)c1C`: the Potency entry is “inactive”. In the case of `Cc1ncc(COP(=O)(O)O)c(C=O)c1O`, the Potency result is “inactive”. Turning to `COc1cc(-c2ccc(=O)[nH]n2)ccc1OC(F)F`, the Potency result was “inactive”.

A further experiment in a line: qHTS assay to identify small molecule antagonists of the estrogen related receptor (ERR) signaling pathway - cell viability counter screen (AID 1224818).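 Further: viability measured after 17.5 h of compound exposure.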 The settings on record: ERR reporter cell line viability counter screen; series mostly up to 46.1 µM. The gist of the method: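 Cytotoxicity check run alongside the ERR antagonist screen: cells exposed to test compounds 17.5 h at 37 C, viability taken as CellTiter-Fluor fluorescence intensity.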
Consider `CC[N+](CC)(CC)CCOc1cccc(OCC[N+](CC)(CC)CC)c1OCC[N+](CC)(CC)CC`, for which the outcome was inactive. Still for that read-out and setting: the same measure for `CC1=NS(=O)(=O)c2cc(Cl)ccc2N1`: “inactive”; for `Cc1ccc(C(=O)Nc2ccc(S(=O)(=O)O)c3cc(S(=O)(=O)O)cc(S(=O)(=O)O)c23)cc1NC(=O)c1cccc(NC(=O)Nc2cccc(C(=O)Nc3cc(C(=O)Nc4ccc(S(=O)(=O)O)c5cc(S(=O)(=O)O)cc(S(=O)(=O)O)c45)ccc3C)c2)c1`: “inactive”.
